POLB inh = DNA polymerase beta (human) inhibition. P06746. Pol beta primer extension/strand displacement, fluorescence kinetic. Potency, µM (titrated, usually from 114 µM), inactives show at the highest dose activity change, negative = inhibition, most hits filed as inhibitors. 340,000 tested, 1.3% active; also: % is scaled to controls: 0 for no effect and ±100 for the full control effect
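Pol beta (10 nM) was preincubated with compound for 15 min at room temperature. The reaction was then started with 50 nM substrate and read immediately and after a further 10 min at room temperature.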
Pol kappa inh-1 = inhibitors of human DNA polymerase kappa. Q9UBT6. purified Pol kappa, fluorescent DNA synthesis assay, 10 min. Potency, µM (top dose mostly 107 µM), for the others: at the highest dose activity, negative = inhibition, usual class: inhibitors. AID 588579. 400,000 tested, 0.53% active; also: % is scaled to controls: 0 for no effect and ±100 for the full control effect
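First, compounds were pin-transferred onto 10 nM Pol kappa. After 15 min at room temperature, substrate was added to 50 nM final. Fluorescence was then measured kinetically at 0 and 10 min.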
WRN inhibitor = inhibitors of human WRN helicase | WRN helicase unwinding, fluorescent forked duplex, kinetic | Potency, µM (doses to about 114 µM), inactives show at the highest dose activity change, negative = inhibition, actives largely listed as inhibitors | 360,000 tested, 0.46% active | AID 651768; also: % is scaled to controls: 0 for no effect and ±100 for the full control effect; nearly all actives have a fitted effect of over 55% in size
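WRN at 20 nM final preincubated with compound 15 min at room temperature; reaction started with 100 nM fluorophore/quencher forked duplex oligonucleotide and 2 mM ATP final. Unwinding followed kinetically by red fluorescence (ex 525, em 598 nm).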
Pol eta inh-1 = inhibitors of human DNA polymerase eta; Q9Y253; recombinant Pol eta, fluorescent DNA replication assay; Potency, µM (titrated, usually from 114 µM), for the others: at the highest dose activity change, negative = inhibition, most hits filed as inhibitors; 390,000 tested, 1.2% active; AID 588591; also: % is scaled to controls: 0 for no effect and ±100 for the full control effect
Target sequence (Q9Y253 whole entry, looked up): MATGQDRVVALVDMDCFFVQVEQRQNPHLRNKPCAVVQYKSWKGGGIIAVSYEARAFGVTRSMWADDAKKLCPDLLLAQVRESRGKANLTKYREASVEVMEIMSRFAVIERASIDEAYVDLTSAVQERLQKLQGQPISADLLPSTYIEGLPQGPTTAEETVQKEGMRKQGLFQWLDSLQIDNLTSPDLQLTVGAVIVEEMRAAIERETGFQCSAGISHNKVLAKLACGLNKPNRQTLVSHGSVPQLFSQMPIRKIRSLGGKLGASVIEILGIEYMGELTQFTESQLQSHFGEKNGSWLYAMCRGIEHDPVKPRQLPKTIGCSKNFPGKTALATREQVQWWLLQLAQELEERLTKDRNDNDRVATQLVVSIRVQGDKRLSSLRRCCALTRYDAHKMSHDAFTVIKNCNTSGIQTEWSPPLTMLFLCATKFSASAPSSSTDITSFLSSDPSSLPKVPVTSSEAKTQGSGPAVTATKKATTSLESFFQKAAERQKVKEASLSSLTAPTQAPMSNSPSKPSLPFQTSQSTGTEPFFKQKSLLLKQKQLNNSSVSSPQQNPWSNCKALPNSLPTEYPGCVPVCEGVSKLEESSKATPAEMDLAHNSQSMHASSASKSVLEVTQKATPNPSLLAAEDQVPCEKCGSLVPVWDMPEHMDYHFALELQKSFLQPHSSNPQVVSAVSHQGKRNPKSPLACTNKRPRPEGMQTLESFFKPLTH
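Pol eta (10 nM) was preincubated with compounds for 15 min at room temperature, after which fluorescent replication substrate (50 nM final) was added to start the reaction. Fluorescence was read kinetically at 0 and 10 min.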
POLI inh = DNA polymerase iota (human) inhibition; Pol iota fluorescent replication assay, 10 min; Potency, µM (series often up to 115 µM), inactives show at the top dose activity, negative = inhibition, most hits filed as inhibitors; 390,000 tested, 1% active; AID 588590
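Fluorescent replication assay read twice, at 0 min and 10 min after adding 50 nM (final) substrate. Enzyme (10 nM) and compounds were first incubated 15 min at room temperature; enzyme-free buffer wells were negative controls.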
FEN1 inh = human FEN1 inhibition. AID 588795. P39748. 390,000 tested, 0.35% active. Potency, µM (top dose mostly 114 µM), for the others: top-dose activity change, negative = inhibition, usual class: inhibitors. Recombinant FEN1 flap cleavage, fluorescence, 15 min; also: % is scaled to controls: 0 for no effect and ±100 for the full control effect; nearly all actives have a fitted effect of over 65% in size
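Compounds are tested as a concentration series against 10 nM FEN1; after a 15 min room-temperature preincubation, 50 nM substrate starts cleavage, with plate reads at 0 and 15 min. Normalized responses are fitted by a Hill equation.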
Pol kappa inh-2 = Pol kappa (human) inhibition, cherry-pick confirmation | shares compounds with Pol eta inh-1 | purified Pol-kappa, fluorescent strand-displacement substrate | Potency, µM, actives largely listed as inhibitors | 920 tested, 76% active
Pol eta inh-2 = confirmation of human DNA polymerase eta inhibitors | Potency, µM, hits mostly inhibitors | AID 720502 | Pol eta primer extension, TAMRA/BHQ fluorescence, 10 min | shares compounds with Pol eta inh-1 | 2,600 tested, 64% active
* marks the source's active call; other numbers are inactive results; ? = inconclusive; / = no result shown; [ ] = remark or other dose. Only some compounds are listed: those with a hit (about 2.4% of all), similar ones and a draw of the others. Calls follow the shape of the dose curve; as a rule, active = well fitted curve in the direction sought with a large enough effect; inconclusive = small, poorly fitted or top-dose-only effect, or another doubt; inactive = no such curve, though single readings can be large; an effect the other way counts as inactive or inconclusive. Potency is read from the fitted curve at half-maximal effect.

SMILES	POLB inh	Pol kappa inh-1	WRN inhibitor	Pol eta inh-1	POLI inh	FEN1 inh	Pol eta inh-2	others
COc1ccc(CNc2nc3c(-c4ccc(C)cc4)nnn3c3ccccc23)cc1	21.7%	3.8%	/	-12.3%	40.4%	0.6%	/
COc1ccccc1/C=C1/SC(=O)N(CCC(=O)Nc2ccc(S(=O)(=O)Nc3nccs3)cc2)C1=O	?	-13.5%	?	20µM*	50.1µM*	?	?
O=C(O)/C(=C/c1ccco1)NC(=O)c1ccc(Br)o1	?	-43.9%	-16.0%	?	?	-2.0%	60.1*
CCOC(=O)N1CCN(C(=O)Cn2ncc3ccccc32)CC1	20µM*	?	-20.1%[57.1 µM]	?	?	-16.6%	?
O=C(Nc1ccc(Br)cc1Cl)c1cnccn1	5.2%	-34.1%	?	39.8µM*	?	-16.9%	75.7*
CCc1ccc(S(=O)(=O)/N=C2\C=CC(=O)c3ccccc32)cc1	16.6%	/	/	/	/	/	/
COc1cc(NC(=O)CC(c2cccs2)N2Cc3ccccc3C2=O)cc(OC)c1OC (stereo unspecified)	30.7%	3.1%	/	-13.4%	33.5%	-11.3%	/
Cc1ccc2nc(/C(C#N)=C/c3ccc(-c4ccccc4C(=O)O)o3)[nH]c2c1	22.4µM*	?	-17.6%[11.6 µM]	20µM*	?	?	/	Pol kappa inh-2=?
COc1ccccc1-c1ccc(/C=C2\C=CC(=O)O2)o1	-99.7%	35.5µM*	?	25.1µM*	20µM*	?	53.6*
O=C(/C=C/c1ccc(I)cc1)c1ccc(B(O)O)cc1	/	5.8%[60.1 µM]	/	/	/	/	/
Cc1ccc(-c2nc3c(c(SCC(=O)N4CCOCC4)n2)Cc2c(CO)cnc(C)c2O3)cc1	-29.7%	-20.5%	-1.5%[11.6 µM]	?	79.4µM*	-4.0%	?
COc1ccc2c(c1)C(=O)[C@H](O)[C@@H](c1ccc(OC)c(Br)c1)O2	-0.2%	-16.6%	9.4%	-16.2%	43.3%	-10.4%	/
O=C(CCCN1C(=O)/C(=C/c2ccccc2)SC1=S)Nc1ccccc1O	0.7%	-3.8%	-3.2%	2.8%	-5.5%	3.4%	/
CC(=O)N1CCN(c2ccc(NS(=O)(=O)c3ccc4c(c3)CC(=O)N4)cc2)CC1	/	/	/	/	/	/	?
COc1cc(O)c(CC=C(C)C)c(O)c1C(=O)CCc1ccc(O)cc1	10.4%	-3.6%	-16.1%	-11.8%	-6.2%	-24.2%	/
CC(C)Sc1nc2sc3c(c2c2nnc(SCC(=O)NCc4ccco4)n12)CCCC3	-10.9%	-17.6%	-13.5%[11.6 µM]	4.47µM*	?	-16.9%	67.5*
Cc1cc2c(SCC(=O)Nc3cccc(O)c3)ncnc2s1	/	89.1µM*	?	22.4µM*	?	44.7µM*	75.7*	Pol kappa inh-2=21.2*
Cc1ccc2nc(-c3ccc(O)c(O)c3)cn2c1	3.98µM*	?	-4.6%[11.6 µM]	22.4µM*	50.1µM*	-28.7%	?
N=C1/C(=C\c2ccc(SCc3ccco3)o2)C(=O)N=C2SC=NN12	39.8µM*	50.1µM*	56.2µM*	14.1µM*	?	?	53.6*
N#Cc1c(SCC(=O)Nc2ccc(C(F)(F)F)cc2)sc2c(O)cc(=O)[nH]c12	-2.0%	-5.2%	-6.9%	0.2%	2.3%	-28.2%	/
C/C(=N/Nc1ccc(C(=O)O)cc1)c1ccc2c(c1)Nc1ccccc1S2	/	?	-5.4%[11.6 µM]	17.8µM*	50.1µM*	-22.4%	75.7*	Pol kappa inh-2=37.7*
O=C(O)c1cccc(-n2cnc3cccnc32)c1	2.2%	-7.2%	/	/	9.3%	13.6%	/
Cc1ccc([C@@H]2CC=C(C(=O)O)[C@H](c3ccc(C(C)(C)C)cc3)N2S(=O)(=O)c2ccc(C)cc2)cc1	/	-11.9%	-20.3%	89.1µM*	?	-7.5%	/	Pol kappa inh-2=?
CCOC(=O)Cc1csc(NC(=O)NC2(C(F)(F)F)Oc3cc(Cl)c(Cl)cc3O2)n1	-7.2%	20µM*	-17.0%	-20.0%	-10.1%	7.3%	/	Pol kappa inh-2=10.6*
O=C(COC(=O)C1CCCC1)Nc1ncc(Cl)cc1Cl	/	?	-34.1%	15.8µM*	?	1.4%	?
SMILES	POLB inh	Pol kappa inh-1	WRN inhibitor	Pol eta inh-1	POLI inh	FEN1 inh	Pol eta inh-2	others
COc1cc(C2C(C#N)=C(N)OC3=C2C(=O)CC(C)(C)C3)cc2c1OCO2 (stereo unspecified)	/	?	?	?	25.1µM*	-9.4%	?
CCOc1ccc(CNC(=O)c2cnc3sc(N4CCOCC4)nn3c2=O)cc1OC	36.7%	0.0%	/	-10.9%	-3.7%	14.4%	/
O=C(O)COc1ccccc1/C=C1\SC(=S)N(/N=C/c2ccccc2O)C1=O	-17.5%	-27.6%	?	22.4µM*	?	-2.3%	47.8*	Pol kappa inh-2=75.2*
Nc1c(C=C2C=CC(=O)C=C2)c(=O)nc2sc(CC(=O)N3CCOCC3)nn12	34.3%	-32.3%	-6.9%[11.6 µM]	?	-25.9%	9.2%	75.7*
O=c1cc(-c2ccccc2)oc2cc(O)ccc12	/	-4.1%	-6.1%	-1.7%	-8.3%	4.6%	/
COc1ccc(C(=O)NNC(=O)Cc2coc3cc(OC)ccc23)cc1	/	?	-35.5%	20µM*	?	0.3%	?
COC1=CC(=Cc2c(N)n3nc(CC(=O)N4CCOCC4)sc3nc2=O)C=C(OC)C1=O	?	79.4µM*	?	20µM*	22.4µM*	-19.5%	?
Cc1ccc([N+](=O)[O-])cc1S(=O)(=O)Nc1ccc(C(=O)N2CCN(C(=O)c3ccco3)CC2)cc1	/	?	-4.9%[11.6 µM]	22.4µM*	?	-15.1%	?
CSc1ccc(C2CC(=O)Oc3c2c(=O)n(C)c2ccccc32)cc1 (stereo unspecified)	1.2%	-0.5%	/	-5.9%	0.6%	19.8%	/
CCOc1ccc(C(=O)c2cn(CC(=O)Nc3cc(OC)cc(OC)c3)c3ccc(F)cc3c2=O)cc1	14.1µM*	-15.0%	/	?	?	-9.5%	/	Pol kappa inh-2=?
COc1ccc(CNC(=O)c2ccc3c(c2)CCN3S(=O)(=O)c2ccc(Cl)cc2)cc1	0.8%	-9.5%	/	-29.2%	24.8%	11.7%	/
O=C(O)c1ccc(/C=C2\SC(=S)N(Nc3ccccc3)C2=O)cc1	-22.9%	?	1.3%[11.6 µM]	-1.6%	?	-5.4%	/

Bioassay records from PubChem BioAssay.
